Laboratory results taken from article PMC7862700, “An all-to-all approach to the identification of sequence-specific readers for epigenetic DNA modifications on cytosine”.

Columns and labels:
Experiment in all cases: DAPPL (digital affinity profiling via proximity ligation, sequencing); 10 mM Tris-HCl pH 7.5, 50 mM NaCl, 1 mM DTT, 4% glycerol, room temperature, 30 min; GST-TFs on glutathione beads, 16-mer random dsDNA library, 0.1% formaldehyde crosslink after washing; high values mean tight binding
Conditions in all cases: protein: recombinant; tags: N-terminal GST; dsDNA, one strand shown
ELK1 = molecular target: T1, ELK1 (Homo sapiens, UniProt P19419 1-428)
T1 sequence: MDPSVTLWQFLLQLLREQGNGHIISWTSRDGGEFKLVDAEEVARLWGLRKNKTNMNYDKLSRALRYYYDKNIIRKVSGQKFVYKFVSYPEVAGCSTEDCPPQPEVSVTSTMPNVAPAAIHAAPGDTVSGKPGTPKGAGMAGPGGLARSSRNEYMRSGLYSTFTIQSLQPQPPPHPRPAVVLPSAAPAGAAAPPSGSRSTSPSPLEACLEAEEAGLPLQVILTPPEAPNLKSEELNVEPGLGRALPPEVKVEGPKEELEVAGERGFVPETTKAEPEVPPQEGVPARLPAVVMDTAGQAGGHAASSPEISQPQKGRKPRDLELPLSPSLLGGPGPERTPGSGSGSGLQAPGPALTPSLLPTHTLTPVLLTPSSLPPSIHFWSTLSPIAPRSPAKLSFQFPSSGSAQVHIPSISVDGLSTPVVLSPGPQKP
Outline: (§1)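 Sequencing on an Illumina NextSeq500 followed washing, crosslinking with 0.1% formaldehyde, proximity ligation (BsaI/T4 ligase, 1 h, 37 °C) and PCR amplification of pools that had been incubated for 30 min at room temperature with 200 nmole of a random double-stranded 16-mer DNA library in Tris/NaCl/DTT/glycerol buffer. Each pool held DNA-barcoded human transcription factors, expressed in yeast as GST fusions and captured on glutathione beads, plus a tag-only sample. Binding signal is a hexamer's read frequency for a factor divided by its frequency in the tag-only sample.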

GABPA = molecular target: T2, GABPA (Homo sapiens, UniProt Q06546 1-454)
T2 sequence: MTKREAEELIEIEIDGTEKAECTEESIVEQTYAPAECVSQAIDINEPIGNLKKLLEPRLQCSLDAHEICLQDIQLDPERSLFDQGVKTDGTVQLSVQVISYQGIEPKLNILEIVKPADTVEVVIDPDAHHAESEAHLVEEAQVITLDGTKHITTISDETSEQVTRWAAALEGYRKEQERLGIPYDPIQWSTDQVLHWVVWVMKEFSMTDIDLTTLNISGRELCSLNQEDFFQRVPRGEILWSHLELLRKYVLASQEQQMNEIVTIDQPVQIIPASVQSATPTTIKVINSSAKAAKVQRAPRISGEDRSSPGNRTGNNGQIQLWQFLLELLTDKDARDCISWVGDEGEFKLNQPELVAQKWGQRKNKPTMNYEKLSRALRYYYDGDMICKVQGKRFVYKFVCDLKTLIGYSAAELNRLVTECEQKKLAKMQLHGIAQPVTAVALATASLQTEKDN
Outline: as §1

ERG = molecular target: T3, ERG (Homo sapiens, UniProt P11308 1-479)
T3 sequence: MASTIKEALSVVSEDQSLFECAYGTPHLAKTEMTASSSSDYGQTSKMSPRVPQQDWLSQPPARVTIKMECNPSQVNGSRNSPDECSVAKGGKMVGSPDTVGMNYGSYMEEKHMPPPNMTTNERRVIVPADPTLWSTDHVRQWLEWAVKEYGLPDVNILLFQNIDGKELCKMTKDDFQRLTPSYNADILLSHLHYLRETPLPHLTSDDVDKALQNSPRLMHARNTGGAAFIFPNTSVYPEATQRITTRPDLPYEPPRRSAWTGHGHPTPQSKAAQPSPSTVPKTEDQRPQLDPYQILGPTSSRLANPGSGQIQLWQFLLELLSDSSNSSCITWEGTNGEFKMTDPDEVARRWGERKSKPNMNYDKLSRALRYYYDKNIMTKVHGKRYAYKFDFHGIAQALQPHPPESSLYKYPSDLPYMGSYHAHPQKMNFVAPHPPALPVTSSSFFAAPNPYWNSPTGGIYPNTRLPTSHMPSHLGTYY
Outline: as §1

ELF1 = ELF1 (Homo sapiens, UniProt P32519 1-619)
Outline: as §1

EHF = molecular target: T4, EHF (Homo sapiens, UniProt Q9NZC4 1-300)
T4 sequence: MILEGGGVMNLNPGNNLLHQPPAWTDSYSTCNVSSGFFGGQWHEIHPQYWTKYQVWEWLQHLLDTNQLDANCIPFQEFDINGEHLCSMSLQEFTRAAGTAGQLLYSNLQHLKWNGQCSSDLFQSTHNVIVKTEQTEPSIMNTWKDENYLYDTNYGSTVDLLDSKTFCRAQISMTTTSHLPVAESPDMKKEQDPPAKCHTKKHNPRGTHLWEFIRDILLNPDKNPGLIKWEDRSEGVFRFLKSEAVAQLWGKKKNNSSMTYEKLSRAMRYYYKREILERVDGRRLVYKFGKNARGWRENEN
Outline: as §1

SPIB = SPIB (Homo sapiens, UniProt Q01892 1-262)
Outline: as §1

FEV = molecular target: T5, FEV (Homo sapiens, UniProt Q99581 1-238)
T5 sequence: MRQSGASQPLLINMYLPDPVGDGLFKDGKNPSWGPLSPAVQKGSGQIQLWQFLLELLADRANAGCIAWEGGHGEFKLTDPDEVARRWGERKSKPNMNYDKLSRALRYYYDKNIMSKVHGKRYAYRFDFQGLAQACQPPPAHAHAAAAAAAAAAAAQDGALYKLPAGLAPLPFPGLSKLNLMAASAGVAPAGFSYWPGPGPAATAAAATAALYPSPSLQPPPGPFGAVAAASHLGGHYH
Outline: as §1

ETV5 = ETV5 (Homo sapiens, UniProt P41161 1-510)
Outline: as §1

ELF4 = ELF4 (Homo sapiens, UniProt Q99607 1-663)
Outline: as §1

ELK4 = molecular target: T6, ELK4 (Homo sapiens, UniProt P28324-2 1-405)
T6 sequence: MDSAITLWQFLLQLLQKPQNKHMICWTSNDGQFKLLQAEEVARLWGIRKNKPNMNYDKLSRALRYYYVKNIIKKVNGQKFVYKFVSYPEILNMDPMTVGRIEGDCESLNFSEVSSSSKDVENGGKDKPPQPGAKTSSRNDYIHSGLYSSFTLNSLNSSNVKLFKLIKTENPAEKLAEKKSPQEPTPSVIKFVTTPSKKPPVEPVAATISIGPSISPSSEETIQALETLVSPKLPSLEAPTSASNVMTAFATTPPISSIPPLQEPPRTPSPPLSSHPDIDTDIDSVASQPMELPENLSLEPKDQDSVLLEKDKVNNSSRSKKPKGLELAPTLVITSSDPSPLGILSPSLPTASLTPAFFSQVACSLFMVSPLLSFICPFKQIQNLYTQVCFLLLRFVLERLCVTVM
Outline: as §1

ETV2 = molecular target: T7, ETV2 (Homo sapiens, UniProt O00321 1-342)
T7 sequence: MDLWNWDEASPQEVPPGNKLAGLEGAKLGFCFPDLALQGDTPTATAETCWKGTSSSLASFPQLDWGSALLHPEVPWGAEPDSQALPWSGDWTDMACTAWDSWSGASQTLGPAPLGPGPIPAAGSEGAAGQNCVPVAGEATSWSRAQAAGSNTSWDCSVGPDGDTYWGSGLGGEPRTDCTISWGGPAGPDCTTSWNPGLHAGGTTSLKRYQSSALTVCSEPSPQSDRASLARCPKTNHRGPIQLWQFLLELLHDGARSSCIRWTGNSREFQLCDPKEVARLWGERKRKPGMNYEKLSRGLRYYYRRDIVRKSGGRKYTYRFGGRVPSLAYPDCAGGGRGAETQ
Outline: as §1

ELF3 = molecular target: T8, ELF3 (Homo sapiens, UniProt P78545 1-371)
T8 sequence: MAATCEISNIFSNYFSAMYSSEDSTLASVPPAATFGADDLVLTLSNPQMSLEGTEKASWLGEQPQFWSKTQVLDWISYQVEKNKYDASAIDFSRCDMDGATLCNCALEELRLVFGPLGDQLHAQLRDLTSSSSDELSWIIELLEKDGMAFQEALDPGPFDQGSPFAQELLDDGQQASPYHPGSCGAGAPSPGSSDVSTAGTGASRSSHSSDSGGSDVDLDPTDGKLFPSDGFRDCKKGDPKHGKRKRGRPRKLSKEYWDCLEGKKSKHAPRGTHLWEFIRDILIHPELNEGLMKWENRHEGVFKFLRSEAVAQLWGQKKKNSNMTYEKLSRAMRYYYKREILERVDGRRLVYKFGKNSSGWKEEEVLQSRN
Outline: as §1

ETV1 = ETV1 (Homo sapiens, UniProt P50549 1-477)
Outline: as §1

ETV3L = molecular target: T9, ETV3L (Homo sapiens, UniProt Q6ZN32 1-361)
T9 sequence: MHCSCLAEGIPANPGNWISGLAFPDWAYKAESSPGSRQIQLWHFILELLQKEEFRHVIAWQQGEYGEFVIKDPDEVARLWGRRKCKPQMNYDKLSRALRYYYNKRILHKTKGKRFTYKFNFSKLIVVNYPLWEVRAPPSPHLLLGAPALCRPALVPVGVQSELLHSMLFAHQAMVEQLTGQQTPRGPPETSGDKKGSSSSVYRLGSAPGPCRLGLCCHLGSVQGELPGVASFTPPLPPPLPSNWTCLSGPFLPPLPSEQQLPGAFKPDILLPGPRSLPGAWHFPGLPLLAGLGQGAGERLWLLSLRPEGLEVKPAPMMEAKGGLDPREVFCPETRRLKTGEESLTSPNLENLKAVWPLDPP
Outline: as §1

ETS2 = molecular target: T10, ETS2 (Homo sapiens, UniProt P15036 1-469)
T10 sequence: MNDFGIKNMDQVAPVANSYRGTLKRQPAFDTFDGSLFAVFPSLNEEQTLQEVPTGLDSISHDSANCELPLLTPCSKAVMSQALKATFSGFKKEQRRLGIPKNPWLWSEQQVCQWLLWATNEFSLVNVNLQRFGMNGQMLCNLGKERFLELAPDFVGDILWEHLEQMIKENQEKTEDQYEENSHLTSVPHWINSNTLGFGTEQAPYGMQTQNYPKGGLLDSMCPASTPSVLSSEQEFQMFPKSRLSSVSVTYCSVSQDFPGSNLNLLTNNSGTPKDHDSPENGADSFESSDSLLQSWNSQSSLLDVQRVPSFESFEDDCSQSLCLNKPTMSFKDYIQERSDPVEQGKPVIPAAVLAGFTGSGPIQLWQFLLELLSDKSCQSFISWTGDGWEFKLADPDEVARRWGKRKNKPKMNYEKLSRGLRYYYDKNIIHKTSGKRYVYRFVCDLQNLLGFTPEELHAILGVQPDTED
Outline: as §1

SPDEF = molecular target: T11, SPDEF (Homo sapiens, UniProt O95238 1-335)
T11 sequence: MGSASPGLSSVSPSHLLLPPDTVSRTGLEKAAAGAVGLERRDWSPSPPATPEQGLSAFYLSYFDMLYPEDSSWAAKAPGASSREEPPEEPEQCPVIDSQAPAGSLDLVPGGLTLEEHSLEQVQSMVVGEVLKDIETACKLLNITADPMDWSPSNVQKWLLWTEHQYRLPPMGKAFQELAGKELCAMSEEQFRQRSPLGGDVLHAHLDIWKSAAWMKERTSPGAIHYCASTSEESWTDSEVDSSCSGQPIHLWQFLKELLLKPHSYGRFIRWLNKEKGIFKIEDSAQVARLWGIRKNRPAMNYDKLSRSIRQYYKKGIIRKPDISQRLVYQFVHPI
Outline: as §1

ETV3 = molecular target: T12, ETV3 (Homo sapiens, UniProt P41162-2 1-143)
T12 sequence: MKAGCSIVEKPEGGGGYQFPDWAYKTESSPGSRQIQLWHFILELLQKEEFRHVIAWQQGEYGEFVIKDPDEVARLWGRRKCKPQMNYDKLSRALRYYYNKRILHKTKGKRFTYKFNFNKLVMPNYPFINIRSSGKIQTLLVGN
Outline: as §1

ETV6 = ETV6 (Homo sapiens, UniProt P41212 1-452)
Outline: as §1

Sequence of ETV5 (P41161 whole entry): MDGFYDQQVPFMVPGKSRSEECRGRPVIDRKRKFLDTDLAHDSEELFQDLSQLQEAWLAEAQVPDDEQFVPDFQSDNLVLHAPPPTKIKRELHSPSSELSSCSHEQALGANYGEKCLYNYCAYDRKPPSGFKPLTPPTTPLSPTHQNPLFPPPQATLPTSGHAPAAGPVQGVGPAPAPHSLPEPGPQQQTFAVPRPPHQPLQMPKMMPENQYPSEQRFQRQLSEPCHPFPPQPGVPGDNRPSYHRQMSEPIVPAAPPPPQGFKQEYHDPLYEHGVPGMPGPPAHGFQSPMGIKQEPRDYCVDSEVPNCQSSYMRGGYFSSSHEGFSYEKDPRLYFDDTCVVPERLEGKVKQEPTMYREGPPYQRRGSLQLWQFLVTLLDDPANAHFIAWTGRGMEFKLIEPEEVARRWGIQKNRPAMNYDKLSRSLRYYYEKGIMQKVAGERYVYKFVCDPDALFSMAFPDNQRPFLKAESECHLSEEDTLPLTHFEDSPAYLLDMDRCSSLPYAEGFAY
Sequence of ETV6 (P41212 whole entry): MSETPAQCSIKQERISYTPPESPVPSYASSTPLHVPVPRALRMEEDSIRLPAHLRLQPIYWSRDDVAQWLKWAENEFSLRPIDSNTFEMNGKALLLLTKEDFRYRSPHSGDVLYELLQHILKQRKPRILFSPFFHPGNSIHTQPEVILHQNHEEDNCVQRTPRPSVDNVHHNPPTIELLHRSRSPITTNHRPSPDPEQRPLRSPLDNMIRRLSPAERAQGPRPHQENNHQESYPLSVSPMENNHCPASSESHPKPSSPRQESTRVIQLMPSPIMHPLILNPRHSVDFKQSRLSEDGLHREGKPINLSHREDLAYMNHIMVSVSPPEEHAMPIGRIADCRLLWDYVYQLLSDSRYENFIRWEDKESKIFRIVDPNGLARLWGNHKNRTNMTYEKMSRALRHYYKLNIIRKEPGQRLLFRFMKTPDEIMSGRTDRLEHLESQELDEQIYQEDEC
Sequence of ELF1 (P32519 whole entry): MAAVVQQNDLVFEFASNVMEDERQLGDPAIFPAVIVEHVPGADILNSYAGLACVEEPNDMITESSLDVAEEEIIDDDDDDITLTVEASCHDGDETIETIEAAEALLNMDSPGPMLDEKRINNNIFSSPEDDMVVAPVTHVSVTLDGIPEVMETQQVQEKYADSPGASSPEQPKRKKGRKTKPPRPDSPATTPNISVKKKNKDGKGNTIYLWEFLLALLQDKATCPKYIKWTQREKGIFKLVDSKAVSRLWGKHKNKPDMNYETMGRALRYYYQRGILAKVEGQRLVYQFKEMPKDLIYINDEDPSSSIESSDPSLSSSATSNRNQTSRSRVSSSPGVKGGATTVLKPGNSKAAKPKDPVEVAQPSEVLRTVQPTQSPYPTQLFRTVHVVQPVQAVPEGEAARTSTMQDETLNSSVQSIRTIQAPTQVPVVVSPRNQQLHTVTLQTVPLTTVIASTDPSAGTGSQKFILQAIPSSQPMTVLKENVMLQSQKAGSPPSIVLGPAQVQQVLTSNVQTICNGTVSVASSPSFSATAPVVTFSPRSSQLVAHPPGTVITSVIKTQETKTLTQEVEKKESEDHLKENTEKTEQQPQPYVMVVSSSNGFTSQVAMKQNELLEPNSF
Sequence of SPIB (Q01892 whole entry): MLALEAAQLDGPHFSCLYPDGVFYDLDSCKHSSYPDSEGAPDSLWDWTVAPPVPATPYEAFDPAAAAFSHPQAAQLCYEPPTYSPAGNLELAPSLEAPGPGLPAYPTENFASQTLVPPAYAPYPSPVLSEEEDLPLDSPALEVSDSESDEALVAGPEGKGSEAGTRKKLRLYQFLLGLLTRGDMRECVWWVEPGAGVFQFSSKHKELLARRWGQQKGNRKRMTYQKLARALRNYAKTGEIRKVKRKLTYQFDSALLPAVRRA
Sequence of ETV1 (P50549 whole entry): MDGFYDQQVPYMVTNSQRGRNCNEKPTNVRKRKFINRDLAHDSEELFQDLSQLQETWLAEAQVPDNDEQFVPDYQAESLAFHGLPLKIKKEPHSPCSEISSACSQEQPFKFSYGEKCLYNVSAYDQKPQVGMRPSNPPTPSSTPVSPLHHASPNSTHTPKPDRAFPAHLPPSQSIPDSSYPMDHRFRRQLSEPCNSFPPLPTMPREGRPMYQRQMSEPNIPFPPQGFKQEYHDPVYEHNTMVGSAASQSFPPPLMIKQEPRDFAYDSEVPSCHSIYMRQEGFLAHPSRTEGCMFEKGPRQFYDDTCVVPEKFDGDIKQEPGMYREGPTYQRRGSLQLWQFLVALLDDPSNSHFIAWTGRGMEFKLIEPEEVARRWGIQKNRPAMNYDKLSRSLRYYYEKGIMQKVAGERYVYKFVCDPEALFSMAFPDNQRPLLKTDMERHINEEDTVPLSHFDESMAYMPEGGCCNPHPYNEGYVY
Sequence of ELF4 (Q99607 whole entry): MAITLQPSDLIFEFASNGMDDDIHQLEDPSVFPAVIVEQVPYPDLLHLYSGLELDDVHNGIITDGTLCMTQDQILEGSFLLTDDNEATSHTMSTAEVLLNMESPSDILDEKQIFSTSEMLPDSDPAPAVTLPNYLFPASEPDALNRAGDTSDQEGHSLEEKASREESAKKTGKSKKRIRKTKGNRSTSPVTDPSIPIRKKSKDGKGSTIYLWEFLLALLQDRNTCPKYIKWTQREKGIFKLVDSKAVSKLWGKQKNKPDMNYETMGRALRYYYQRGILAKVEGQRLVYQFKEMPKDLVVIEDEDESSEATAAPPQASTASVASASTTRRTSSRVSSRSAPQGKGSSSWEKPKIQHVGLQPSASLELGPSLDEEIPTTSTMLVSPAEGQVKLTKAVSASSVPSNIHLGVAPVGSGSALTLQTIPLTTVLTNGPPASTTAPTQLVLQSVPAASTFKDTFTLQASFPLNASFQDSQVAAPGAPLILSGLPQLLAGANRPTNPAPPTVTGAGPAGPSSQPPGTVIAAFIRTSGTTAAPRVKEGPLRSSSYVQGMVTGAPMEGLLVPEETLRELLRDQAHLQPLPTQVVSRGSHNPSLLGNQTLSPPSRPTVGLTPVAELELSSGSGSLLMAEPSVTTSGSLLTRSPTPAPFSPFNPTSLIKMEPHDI

## ACACGC
ELK1
  binding signal: 1.06 fold enrichment (6-mer frequency, TF over GST control)
GABPA
  binding signal: 1.13 fold enrichment (6-mer frequency, TF over GST control)
ERG
  binding signal: 1.15 fold enrichment (6-mer frequency, TF over GST control)
ELF1
  binding signal: 1.17 fold enrichment (6-mer frequency, TF over GST control)
EHF
  binding signal: 1.08 fold enrichment (6-mer frequency, TF over GST control)
SPIB
  binding signal: 1.1 fold enrichment (6-mer frequency, TF over GST control)
FEV
  binding signal: 1.09 fold enrichment (6-mer frequency, TF over GST control)
ETV5
  binding signal: 1.1 fold enrichment (6-mer frequency, TF over GST control)
ELF4
  binding signal: 1.15 fold enrichment (6-mer frequency, TF over GST control)
ELK4
  binding signal: 1.26 fold enrichment (6-mer frequency, TF over GST control)
ETV2
  binding signal: 1.19 fold enrichment (6-mer frequency, TF over GST control)
ELF3
  binding signal: 1.11 fold enrichment (6-mer frequency, TF over GST control)
ETV1
  binding signal: 1.11 fold enrichment (6-mer frequency, TF over GST control)
ETV3L
  binding signal: 1.07 fold enrichment (6-mer frequency, TF over GST control)
ETS2
  binding signal: 1.05 fold enrichment (6-mer frequency, TF over GST control)
SPDEF
  binding signal: 1.08 fold enrichment (6-mer frequency, TF over GST control)
ETV3
  binding signal: 1.13 fold enrichment (6-mer frequency, TF over GST control)
ETV6
  binding signal: 1.13 fold enrichment (6-mer frequency, TF over GST control)
